# Source: the supplement of paper PMC12669032
# Values without a mark were called inactive.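 Rule for the calls: active = AUC reduced over 20% with Padj below 0.05 in at least 2 of 3 replicates; inactive = otherwise.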
# How the values were obtained:
# Roseburia intestinalis = test: growth AUC relative to DMSO control (median of replicates) (fraction); higher = more growth (less inhibition), active = hit call of the paper; settings: 20 µM; 24 h
# Procedure, shortened: (§1)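 Gut bacterial monocultures in mGAM were treated with 20 µM compound (1% DMSO) and grown anaerobically at 37 °C in round-bottom 96-well plates from OD600 0.05. OD600 was read hourly for 24 h, with the minimum OD set to 0. Area under the growth curve was normalised to the plate median of solvent-only wells, or to row and column medians on the industrial chemical plate. Each value is the median of three biological replicates, each grown on a separate day.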
# Streptococcus salivarius = test: as above; settings: 20 µM; 24 h
# Procedure, shortened: as §1
SMILES,growth AUC (Roseburia intestinalis),growth AUC (Streptococcus salivarius)
COC(C)(C)CCCC(C)C/C=C/C(C)=C/C(=O)OC(C)C (configuration not stated),1.01,1.01
c1ccc(-c2ccccc2)cc1,1.02,0.993
C1=Cc2cccc3cccc1c23,0.987,0.98
NC(=S)c1c(Cl)cccc1Cl,1,0.943
CC(C)OC(=O)Nc1ccccc1,1.06,1.01
CC1(C)C(C=C(Cl)Cl)C1C(=O)OC(C#N)c1cccc(Oc2ccccc2)c1 (configuration not stated),0.871,0.937
CN(C)C(=O)Nc1ccc(Cl)cc1,0.979,0.971
COC(=O)c1sccc1S(=O)(=O)NC(=O)Nc1nc(C)nc(OC)n1,0.947,0.859
CCCCN(CC)C(=O)SCCC,1.03,0.996
N#Cc1nn(-c2c(Cl)cc(C(F)(F)F)cc2Cl)c(N)c1SC(F)(F)F,0.558 (active),0.75 (active)
[CH3][Hg][Cl],1.05,0.848
CCOP(=S)(OCC)SCSC(C)(C)C,0.951,0.996
O=C(O)c1cc(Oc2ccc(C(F)(F)F)cc2Cl)ccc1[N+](=O)[O-],0.963,0.987
CC(C)Nc1nc(Cl)nc(NC(C)C)n1,0.962,0.99
CNC(=O)Oc1ccccc1OC(C)C,1.01,0.98
Oc1ccc(Cl)cc1Cc1cc(Cl)ccc1O,0.64 (active),0.445 (active)
O=C1C=CC(=O)C=C1,1.08,0.979
CC(C)N(C)S(=O)(=O)NC(=O)c1cc(-n2c(=O)cc(C(F)(F)F)n(C)c2=O)c(F)cc1Cl,1.03,0.998

SMILES,growth AUC (Roseburia intestinalis),growth AUC (Streptococcus salivarius)
CCCCOCN(C(=O)CCl)c1c(CC)cccc1CC,0.97,0.915
CCCCOC(=O)N(C)SN(C)C(=O)Oc1cccc2c1OC(C)(C)C2,0.992,1.02
CC(C)(C)C(O)(CCc1ccc(Cl)cc1)Cn1cncn1 (configuration not stated),1.1,1.01
CNC(=O)N(C)c1nnc(C(C)(C)C)s1,1.03,0.959
CCCCN(CC)c1c([N+](=O)[O-])cc(C(F)(F)F)cc1[N+](=O)[O-],1.04,1.03
CNC(=O)/C(=N\OC)c1ccccc1Oc1ccccc1,0.995,0.999
COP(=S)(OC)Oc1ccc(S(C)=O)c(C)c1 (configuration not stated),1.07,0.988
Clc1ccc(C(c2ccc(Cl)cc2)C(Cl)Cl)cc1,0.923,0.99
CCNS(=O)(=O)C(F)(F)C(F)(F)C(F)(F)C(F)(F)C(F)(F)C(F)(F)C(F)(F)C(F)(F)F,1.03,0.96
CCCN(CCC)c1c([N+](=O)[O-])cc(S(N)(=O)=O)cc1[N+](=O)[O-],0.961,0.985
C[n+]1ccc(-c2cc[n+](C)cc2)cc1.O.[Cl-].[Cl-],1,0.982
C=CCNC(=O)c1c([Si](C)(C)C)sc(C)c1C,1.03,1
CCC(C)(C)C(=O)OC1=C(c2ccc(Cl)cc2Cl)C(=O)OC12CCCCC2,1.02,1.03
C[C@@H](Oc1ccc(Cl)cc1Cl)C(=O)O,0.927,0.919
CC(=O)O.NC(N)=NCCCCCCCCNCCCCCCCCN=C(N)N,0.039 (active),0.474 (active)
CNC(=O)Oc1ccccc1C(C)C,1.06,1.04
COP(=O)(OC)O/C(=C\Cl)c1ccc(Cl)cc1Cl,1.03,1
O=C(NC(=O)c1c(F)cccc1F)Nc1ccc(OC(F)(F)C(F)OC(F)(F)F)c(Cl)c1 (configuration not stated),1.06,1.01
